ALDH1A1 block – qHTS Assay for Inhibitors of Aldehyde Dehydrogenase 1 (ALDH1A1) | Aldehyde dehydrogenase 1A1 (Homo sapiens), P00352 | Potency, µM (series often up to 75.3 µM), for inactives: at the top dose activity, negative = inhibition, actives largely listed as inhibitors | 220,000 tested, 7.3% active | Purified ALDH1A1, NADH fluorescence, propionaldehyde substrate | AID 1030, 2008; active means well fitted inhibition curve with a large enough effect, not every such curve was filed as active; inconclusive means small, poorly fitted or top-dose-only effect, or another doubt; inactive means no such curve, though single readings can be large or run the other way;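 further: potency means the concentration at half of the fitted maximal effect; plate controls were no enzyme wells and a reference inhibitor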
Target sequence (P00352 whole entry, looked up): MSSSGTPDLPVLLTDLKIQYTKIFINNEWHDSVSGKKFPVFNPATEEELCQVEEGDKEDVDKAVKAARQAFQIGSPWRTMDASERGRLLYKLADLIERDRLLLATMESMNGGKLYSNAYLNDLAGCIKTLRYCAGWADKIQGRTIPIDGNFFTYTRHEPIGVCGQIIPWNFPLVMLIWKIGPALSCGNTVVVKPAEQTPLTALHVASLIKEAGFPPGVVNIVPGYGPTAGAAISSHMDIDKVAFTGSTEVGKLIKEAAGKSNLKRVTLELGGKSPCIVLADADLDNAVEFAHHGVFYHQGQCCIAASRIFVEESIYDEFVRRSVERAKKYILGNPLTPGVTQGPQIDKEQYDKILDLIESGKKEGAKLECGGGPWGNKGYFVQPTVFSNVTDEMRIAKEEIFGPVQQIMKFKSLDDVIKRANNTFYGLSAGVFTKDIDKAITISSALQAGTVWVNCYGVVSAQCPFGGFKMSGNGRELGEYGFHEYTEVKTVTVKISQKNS
IMPase Li inh – qHTS Assay for Identifying the Cell-Membrane Permeable IMPase Inhibitors: Potentiation with Lithium; 210,000 tested, 0.35% active; CHO-M1 cells, IP1 TR-FRET (IP-One), carbachol + lithium; Potency, µM (series often up to 59.4 µM), without a hit: at the top dose activity, negative = IMPase inhibition, most hits filed as inhibitors;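 further: IP1 builds up when IMPase is blocked and the TR-FRET signal falls; potency means the concentration at half of the fitted maximal effect; plate controls were basal vehicle for no effect and high inhibitor control for full effect; nearly all actives have a fitted effect of over 50% in size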
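CHO-M1, 2000 cells/well, 16–30 h culture; cpd + low Li+, 30 min 37C; lysis with d2-IP1/Eu-anti-IP1 Ab, 10 min RT; TR-FRET 665/620 ratio and 620 channel; AC50 via Hill.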
HTT ATP protect – qHTS Multiplex Assay to Identify Dual Action Probes in a Cell Model of Huntington: Cytoprotection (ATP) | PC12 HTT-Q103 induced, cytoprotection, ATP luminescence, 40 h | Potency, µM (series often up to 56.4 µM), without a hit: cytoprotection (ATP increase), usual class: activators | 230,000 tested, 0.14% active | AID 1471, 2008; further: potency means the concentration at half of the fitted maximal effect; % of control where 0% means no effect; nearly all actives have a fitted effect of over 45% in size
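Stable PC12 Q103-GFP cells in serum-supplemented, phenol red-free DMEM; induction by tebufenozide at 100 nM final; compound dose series; cell viability quantified luminescently from ATP.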
HTT aggregate – qHTS Multiplex Assay to Identify Dual Action Probes in a Cell Model of Huntington: Aggregate Formation (GFP). 220,000 tested, 1.1% active. Potency, µM (top dose mostly 46.1 µM), without a hit: at the highest dose activity change, negative = inhibition, most hits filed as inhibitors. PC12 HttQ103-GFP aggregates, Acumen cytometry, 40 h. AID 1688, 2009; further: potency means the concentration at half of the fitted maximal effect; on the % scale 0 is the no-effect control and ±100 the full control effect; nearly all actives have a fitted effect of over 60% in size
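PC12 cells stably carrying ecdysone-inducible HTT exon 1 Q103–GFP were induced with tebufenozide (100 nM final) and treated with library compounds in titration. GFP aggregates in lysates were counted by laser scanning cytometry.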
IMPase inh – qHTS Assay for Identifying the Cell-Membrane Permeable IMPase Inhibitors. Inositol monophosphatase 1 (Rattus norvegicus), P97697. CHO-M1 cells, IP1 accumulation, HTRF TR-FRET ratio. inhibition (IP1 accumulation), % at 46.1 µM. 120,000 tested, under 10 active. AID 901, 2007; active means well fitted curve in the direction sought with a large enough effect in the signal ratio, not every such curve was filed as active; inconclusive means small, poorly fitted or top-dose-only effect, or a change in a side signal; inactive means no such curve, though single readings can be large or run the other way; the % refers to the signal ratio;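 further: cells stimulated with carbachol in lithium chloride buffer; plate controls were DMSO basal wells for no effect and reference inhibitor wells for full effect; higher means more IMPase inhibition seen as more IP1 and lower FRET ratio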
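Carbachol-driven Gq signalling in CHO-M1 cells (2000/well) generates IP1. Compounds that block IMPase raise IP1 and so reduce the FRET signal from Eu-anti-IP1 and d2-IP1 after a 10 min room-temperature lysis.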
HPGD block – qHTS Assay for Inhibitors of HPGD (15-Hydroxyprostaglandin Dehydrogenase). 150,000 tested, 4.3% active. 15-hydroxyprostaglandin dehydrogenase [NAD(+)] (Homo sapiens), P15428. Potency, µM, without a hit: at the top dose activity change, negative = inhibition, usual class: inhibitors. purified HPGD, NADH fluorescence kinetic, PGE2 substrate; active means well fitted inhibition curve with a large enough effect, not every such curve was filed as active; inconclusive means small, poorly fitted or top-dose-only effect, or another doubt; inactive means no such curve, though single readings can be large or run the other way; further: potency means the concentration at half of the fitted maximal effect; on the % scale 0 is the no-effect control and ±100 the full control effect
Target sequence (P15428 whole entry, looked up): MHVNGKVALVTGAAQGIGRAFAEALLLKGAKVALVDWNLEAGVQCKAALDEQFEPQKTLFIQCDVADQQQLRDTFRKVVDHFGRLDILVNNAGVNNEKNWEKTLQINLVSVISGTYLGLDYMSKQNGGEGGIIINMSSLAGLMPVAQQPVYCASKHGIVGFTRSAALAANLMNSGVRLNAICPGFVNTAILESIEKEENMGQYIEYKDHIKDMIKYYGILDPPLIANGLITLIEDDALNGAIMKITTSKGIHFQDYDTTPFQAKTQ
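NADH formation kinetics: reaction with 30 uM PGE2 and 1 mM NAD+ (final), 20 nM enzyme, Tris-HCl pH 8 with Tween 20, after 15 min compound preincubation at room temperature. Fluorescence change, last versus first of five reads.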
* hit, by the source's call; ? = inconclusive; nt = no result shown; [ ] = dose if it differs, or a comment. This is a sample that favours compounds with a hit; in the whole collection about 9.4% have one here. Unless noted, the call rests on the fitted dose curve; in most records, active means well fitted curve in the direction sought with a large enough effect; inconclusive means small, poorly fitted or top-dose-only effect, or another doubt; inactive means no such curve, though single readings can be large; an effect the other way counts as inactive or inconclusive.

SMILES	ALDH1A1 block	IMPase Li inh	HTT ATP protect	HTT aggregate	IMPase inh	HPGD block
Cc1ccc(SCCNC(=O)c2ccc(C)c(S(=O)(=O)Nc3ccccc3C)c2)cc1	-10%	17%[38.3 µM]	-65%	18µM*	3	-6%
CCC(C)NC(=O)c1ccc2c(c1)N(Cc1ccccc1)C(=O)CS2 (stereo not drawn)	-16%	?	-22%	0%	nt	nt
COc1cc(OC)c2c(=O)c(-c3ccc4c(c3)OCO4)coc2c1	?	1%	nt	nt	nt	-3%
CC1CCN(Cc2c(O)ccc3c2O/C(=C\c2ccco2)C3=O)CC1	25µM*	2%	nt	29%	nt	-18%
N[C@@H](CC1=CS(=O)(=O)c2ccc(Cl)cc21)C(=O)O	-9%[13.5 µM]	-2%	4%[10 µM]	nt	nt	-9%
C=CCc1cc(C=O)cc(OC)c1OCc1ccc(C(=O)O)cc1	10µM*	-2%	nt	10%	nt	nt
CC1Cc2ccccc2N1C(=O)CSc1nnnn1-c1ccc2c(c1)OCCO2 (stereo not drawn)	?	-6%[38.3 µM]	-11%[10 µM]	?	3	-12%
Cc1cc(SCC(=O)N/N=C/c2ccc(O)c(O)c2O)c(C)cc1Br	4.5µM*	27%[38.3 µM]	4%	?	2	10µM*
O=C(CSc1nc2ccccc2s1)NC1CCCC1	nt	nt	-11%[10 µM]	7%[9.22 µM]	nt	nt
Cc1ccc(C(NC(=O)N2CCOCC2)C(Cl)Cl)cc1F (stereo not drawn)	20µM*	-6%	11%[10 µM]	10%	3	4%
N#CC(=C(/N)Sc1ccccc1N)/C(C#N)=C(\N)Sc1ccccc1N	nt	-4%	26%	nt	nt	nt
NCC(=O)N[C@H](CO)C(=O)O	-3%[13.5 µM]	-6%	-12%[10 µM]	nt	nt	-12%
Cc1ccc(/C=C/C(=O)Nc2ccc([N+](=O)[O-])cc2)o1	12µM*	nt	-11%	0%	-9	nt
CCOC(=O)c1c(NC(=O)CSc2nnc(Cc3ccccc3)o2)sc(C)c1C	16µM*	16%	3%[10 µM]	-8%	14	-21%
CCN(CC)CCCC(C)NC(=O)c1ccc(-n2c(=O)c(=O)[nH]c3ccccc32)cc1 (stereo not drawn)	-4%	nt	nt	nt	nt	-9%
O=C(O)CSCC(=O)Nc1ccc(Cl)cc1C(F)(F)F	5%	3%	-25%	-6%[9.22 µM]	nt	nt
COC(=O)c1c(NC(=O)CCCOc2ccc(C(C)(C)C)cc2)sc2c1C(C(=O)OC)CC2 (stereo not drawn)	nt	nt	nt	nt	3	nt
C=CCc1cccc(C2Nc3ccccc3C(=O)N2O)c1O (stereo not drawn)	2%	1%[38.3 µM]	-59%[10 µM]	?	11	7.1µM*
Oc1ccc(/C=C/c2nc(-c3ccccc3O)n(-c3ccccc3)n2)c(O)c1	nt	nt	nt	nt	7	nt
COCC(=O)N1CCC2(CC1)CN(C(c1ccccc1)c1ccccc1)C2	2%	-20%	14%	nt	nt	-3%
COc1ccc(OCCSc2nc3ccccc3n2CC(=O)O)cc1	5%	19%[38.3 µM]	-12%	2%	-5	-4%
CCOc1ccc(NC(=O)CSc2nc3ccccc3c(=O)n2CCCC(=O)N2CCCC2)cc1	10%	nt	-16%	5%	?	nt
S=C(Nc1ccc2cn[nH]c2c1)Nc1ccccc1Cl	14µM*	-7%	nt	30%	nt	-15%
O=C(NCc1n[nH]c(=S)n1-c1cccc(Cl)c1)c1ccc(S(=O)(=O)N2CCCC2)cc1	4.5µM*	7%[38.3 µM]	-28%	17%	3	-23%
CN(CC(=O)Nc1ccc(N2CCOCC2)cc1)Cc1c(O)ccc2ccccc12	3.5µM*	3%	?	18%	nt	nt
SMILES	ALDH1A1 block	IMPase Li inh	HTT ATP protect	HTT aggregate	IMPase inh	HPGD block
c1csc(-c2nnsc2-c2nc3ccccc3[nH]2)c1	10µM*	1%[38.3 µM]	-23%	-22%	2	?
CCS(=O)(=O)N1CCN(c2ccc(C(=O)NC3C4CC5CC(C4)CC3C5)cc2[N+](=O)[O-])CC1 (stereo not drawn)	7.1µM*	0%	-6%[10 µM]	?	-1	-1%
Cn1c(=O)c2c(nc(CN3CCN(C(=O)c4ccco4)CC3)n2CCCc2ccccc2)n(C)c1=O	1.3µM*	4%[38.3 µM]	3%	20%	-4	-1%
CC(C)C[C@H](NC(=O)[C@H](Cc1ccccc1)NC(=O)CNC(=O)CNC(=O)[C@@H](N)Cc1ccc(O)cc1)C(=O)N[C@@H](CCCN=C(N)N)C(=O)N[C@@H](CCCN=C(N)N)C(=O)N[C@@H](CCC(N)=O)C(=O)N[C@@H](Cc1ccccc1)C(=O)N[C@@H](CCCCN)C(=O)N[C@H](C(=O)N[C@H](C(=O)N[C@H](C(=O)O)[C@@H](C)O)C(C)C)C(C)C	7%	16%	-34%	nt	nt	nt
O=S(=O)(Nc1cccnc1)c1cccc2cccnc12	nt	nt	3%	nt	nt	nt
CCOC(=O)c1c(NC(=O)CSc2nnc(-c3ccco3)o2)sc(C(C)=O)c1C	-11%	-20%[38.3 µM]	-9%	2%	?	16µM*
O=C(c1cc(-c2ccccc2)on1)N1CCCc2ccccc21	14µM*	18%	3%[10 µM]	8%[9.22 µM]	nt	nt
Cc1ccc(CN(Cc2cc3cc4c(cc3[nH]c2=O)OCCO4)Cc2nnnn2Cc2ccco2)cc1	?	-9%[38.3 µM]	1%	-12%	-21	?
CCc1nn2c(=O)c(S(=O)(=O)Nc3ccc(OC)c(Cl)c3)c(C)nc2s1	nt	nt	nt	nt	6	nt
CC(=O)NC(=S)Nc1ccc2oc(=O)ccc2c1	8.9µM*	nt	-17%[10 µM]	-8%[9.22 µM]	nt	nt
COc1ccc(NS(=O)(=O)c2ccc(Oc3ncccn3)cc2)cc1	4%	9%[38.3 µM]	-35%	11µM*	-6	-4%
O=C(c1ccncc1)N1CCC2(CCN(Cc3ccccc3)CC2)CC1	5%	37%	11%	nt	nt	-10%
CCCOC(=O)CCCCCCCCC(O)CN1CCCCC1 (stereo not drawn)	18µM*	45%	-2%	-12%	nt	nt
CC(=O)Nc1ccc(N(C(=O)CNC(=O)c2ccco2)C(C(=O)NCC2CCCO2)c2ccccc2)cc1 (stereo not drawn)	-1%	-1%	16%[10 µM]	-1%[9.22 µM]	nt	nt
CC(C)(C)c1ccc2c(c1)N(CC(=O)O)C(=O)CO2	3.2µM*	-5%[38.3 µM]	-12%	2%	6	-4%
O=C(COC(=O)/C=C/c1ccc(Br)o1)Nc1ccccc1F	14µM*	-10%	-31%	13%	nt	nt
O=c1c(-c2ccc(F)cc2)nc2cnc(N3CCOCC3)nc2n1C[C@H]1CCCO1	?	7%	-17%	nt	nt	-24%
COC(=O)[C@@H](NC(=O)O[C@@H]1C(=O)c2cc(OC)ccc2O[C@H]1c1cccc(OC)c1)C(C)C	-13%	15%	nt	nt	nt	-9%

High-throughput results: PubChem BioAssay, National Center for Advancing Translational Sciences (NCATS)
